# Experimental data published in PubChem BioAssay (NCI).
# This is part of a sample that, as a whole, favours compounds with a hit. Of some 83,000 tested, about 20% had one in any assay.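 Each cell line was grown in a 96-well plate and treated with one concentration of compound for 48 hours. Values below 10 were considered active.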 A number with no mark means an inactive call. Calls of active or inactive are those of the source.
# Experiments:
# Assay in all cases: NCI-60 one-dose screen, 48 h (100 = growth as untreated, 0 = no growth, -100 = all killed)
# Details in all cases: 10 µM unless noted
# HCT-15 colon = tested on: HCT-15 colon
# HT29 colon = tested on: HT29 colon
# SNB-75 CNS = tested on: SNB-75 CNS
# SNB-19 CNS = tested on: SNB-19 CNS
# U251 CNS = tested on: U251 CNS
# PC-3 prostate = tested on: PC-3 prostate
# SK-MEL-5 melanoma = tested on: SK-MEL-5 melanoma
# UACC-62 melanoma = tested on: UACC-62 melanoma
# LOX IMVI melanoma = tested on: LOX IMVI melanoma
# SK-MEL-28 melanoma = tested on: SK-MEL-28 melanoma
# SK-MEL-2 melanoma = tested on: SK-MEL-2 melanoma
# EKVX NSCLC = tested on: EKVX NSCLC
# SN12C renal = tested on: SN12C renal
# UO-31 renal = tested on: UO-31 renal
# TK-10 renal = tested on: TK-10 renal
# CAKI-1 renal = tested on: CAKI-1 renal
# A498 renal = tested on: A498 renal
# CCRF-CEM leukemia = tested on: CCRF-CEM leukemia
# MOLT-4 leukemia = tested on: MOLT-4 leukemia
# ACHN renal = tested on: ACHN renal
Structure (SMILES),growth (HCT-15 colon),growth (HT29 colon),growth (SNB-75 CNS),growth (SNB-19 CNS),growth (U251 CNS),growth (PC-3 prostate),growth (SK-MEL-5 melanoma),growth (UACC-62 melanoma),growth (LOX IMVI melanoma),growth (SK-MEL-28 melanoma),growth (SK-MEL-2 melanoma),growth (EKVX NSCLC),growth (SN12C renal),growth (UO-31 renal),growth (TK-10 renal),growth (CAKI-1 renal),growth (A498 renal),growth (CCRF-CEM leukemia),growth (MOLT-4 leukemia),growth (ACHN renal)
ClCC1(Cn2cnc3c(Cl)nc(Cl)nc32)COC1,45.9%,76.8%,85.4%,88.8%,89.2%,66.3%,98.4%,91.6%,45.2%,89.9%,90.7%,100%,95.6%,88.7%,85.2%,49%,89.6%,71.5%,87.7%,–
C=C1C(=O)O[C@H]2[C@H]1CC/C(COC(=O)CCCCCC(=O)OC/C1=C/CC[C@@]3(C)O[C@H]3[C@H]3OC(=O)C(=C)[C@@H]3CC1)=C\CC[C@@]1(C)O[C@@H]21,0.552% (active),3.42% (active),46.5%,62.4%,47.8%,29.8%,26.3%,8.53% (active),-53.5% (active),18.5%,55.7%,19.9%,0.951% (active),-32.1% (active),7.18% (active),–,90.5%,4.16% (active),0.768% (active),-25.7% (active)
CCOC(=O)c1c(O)cc(-c2ccccc2)cc1-c1sc(N(C)Cc2ccccc2)nc1Cl,101%,110%,89.9%,101%,98%,97%,101%,92.6%,97%,101%,101%,101%,97.3%,96.8%,108%,87.9%,108%,96.3%,94.4%,–
COc1ccc(C(=O)/C=C/c2ccc(OCc3ccccc3)c(OC)c2)cc1OC,45.8%,10.6%,34.1%,87.1%,10.1%,46%,66.1%,70.8%,34.3%,89.6%,83.5%,54.7%,61.1%,43.8%,48.4%,55.5%,–,17.4%,44.8%,–
COc1cc(OC)c(/C=C/C(=O)c2ccc(Nc3ncnc4ccccc34)cc2)c(OC)c1,9.75% (active),-62.4% (active),-38.9% (active),12.9%,-9.02% (active),12%,-42.4% (active),-50% (active),3.48% (active),-26.4% (active),7.01% (active),2.86% (active),25.3%,-15.8% (active),-17.9% (active),17.8%,-26.4% (active),1.37% (active),12.7%,–
C=C1C(=O)O[C@H]2[C@H]1CC/C(COC(=O)/C=C/c1c[nH]c3ccccc13)=C\CC[C@@]1(C)O[C@@H]21,-64.6% (active),-83.6% (active),-53.7% (active),-68.8% (active),-98.1% (active),-73.4% (active),-98.4% (active),-71.9% (active),-97.3% (active),-54% (active),-83.7% (active),-41.4% (active),-54% (active),-100% (active),-99.2% (active),–,-98.8% (active),2.46% (active),5.13% (active),-100% (active)
O=C(CN1CCOCC1)Nc1ccc2ncnc(Nc3ccc(Oc4cccc(C(F)(F)F)c4)c(Cl)c3)c2c1,52.2%,54%,73.7%,61.9%,62.4%,44.5%,58.9%,71%,43.8%,77.1%,75.9%,22%,38.4%,22.5%,38.4%,33.8%,10.1%,58.4%,37.5%,–
COc1ccc(/C=C/c2n[nH]c3ccc(N4CCOC4=O)cc23)cc1,10.1%,-18.6% (active),-11.1% (active),18.2%,15.9%,18.5%,11.7%,16.5%,1.88% (active),33.5%,11.7%,8.71% (active),24%,-45.7% (active),-9.71% (active),4.59% (active),-19.6% (active),-17% (active),4.38% (active),–
O=C(O)CCCCCCCCCCCCCCC(=O)O,104%,104%,88.2%,99.1%,93.7%,92.6%,103%,95.1%,98.6%,106%,103%,106%,93.8%,99.8%,90.4%,103%,76.9%,96.1%,103%,–
CCCC1C(C(=O)OCC)=C(N)Oc2cc(O)ccc21 (stereo unspecified),96.7%,97.8%,76.9%,103%,104%,77.5%,96.5%,94.8%,90.4%,114%,99%,80.6%,103%,70.7%,105%,–,109%,99.7%,89%,94.1%
C=C(C)[C@@H]1CC[C@]2(C(=O)O)CC[C@]3(C)[C@H](CC[C@@H]4[C@@]5(C)C[C@@H](CC#Cc6ccc(Br)cc6)C(=O)C(C)(C)[C@@H]5CC[C@]43C)[C@@H]12,65.6%,30.7%,70.9%,40.7%,3.58% (active),28.7%,68.6%,-29% (active),52%,-35.5% (active),-12.6% (active),52.1%,4.51% (active),68%,62%,–,-4.41% (active),28.9%,31.9%,65%
COc1cc2nc(-c3ccc(C#N)cc3)[nH]c(=O)c2cc1OC,107%,113%,109%,98.9%,100%,105%,96.8%,87.8%,90.8%,102%,128%,98.7%,91.7%,97.4%,271%,92%,120%,188%,–,–
c1ccc(-c2nnc(Nc3ccc4c(c3)OCCO4)o2)c(NCc2ccncc2)c1,6.86% (active),0.34% (active),22.6%,28.4%,20.5%,29.7%,-50% (active),20.7%,23.6%,63.3%,4.04% (active),35.4%,27.5%,30.2%,50.9%,21.1%,10%,20.4%,21.1%,–
CC(N)C(=O)NNc1n[nH]c(=S)n1N (stereo unspecified),93.9%,109%,92.8%,99.1%,103%,99.6%,97.5%,102%,98.5%,102%,105%,93.9%,102%,83%,108%,93.9%,94.8%,102%,107%,–
CN1CCN(CCCOc2ccc3ncnc(Nc4ccc(Oc5cccc(C(F)(F)F)c5)c(Cl)c4)c3c2)CC1,-55.7% (active),-26.9% (active),-21.1% (active),41.7%,-11% (active),7.28% (active),-96.8% (active),-75.7% (active),-87.7% (active),-93.2% (active),40.3%,36.6%,27.1%,20.1%,19.3%,0.55% (active),63.1%,-9.94% (active),3.44% (active),–
Cc1c2c(cc[n+]1Cc1ccccc1)c1ccc(OCc3ccccc3)cc1n2Cc1ccccc1,39.2%,-48.7% (active),-18% (active),-13.3% (active),-80.2% (active),-44.8% (active),-99.4% (active),-87.1% (active),-93.2% (active),-56.5% (active),-36% (active),-28.8% (active),-86.6% (active),-18.2% (active),11.8%,-5.76% (active),–,-16.2% (active),-51% (active),–
